Columns and labels:
Experiment in all cases: DAPPL (digital affinity profiling via proximity ligation, sequencing); 10 mM Tris-HCl pH 7.5, 50 mM NaCl, 1 mM DTT, 4% glycerol, room temperature, 30 min; GST-TFs on glutathione beads, 16-mer random dsDNA library, 0.1% formaldehyde crosslink after washing; high values mean tight binding
[1] = target: T1, FEV (Homo sapiens, UniProt Q99581 1-238); conditions: protein: recombinant; tags: N-terminal GST; dsDNA, one strand shown
T1 sequence: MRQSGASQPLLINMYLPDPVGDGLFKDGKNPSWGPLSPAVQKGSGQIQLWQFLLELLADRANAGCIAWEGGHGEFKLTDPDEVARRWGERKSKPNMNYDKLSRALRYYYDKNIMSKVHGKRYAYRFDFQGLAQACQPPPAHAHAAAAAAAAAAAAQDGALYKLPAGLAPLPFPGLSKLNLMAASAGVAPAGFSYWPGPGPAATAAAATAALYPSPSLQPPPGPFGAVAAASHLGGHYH
In short: (§1)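 The binding signal reported is, for every hexamer, its read frequency for a factor over its read frequency for the tag-only sample. Reads came from pools of yeast-expressed, GST-fused human transcription factors on glutathione beads, barcoded with DNA and mixed with that sample, which were incubated with 200 nmole of a random double-stranded 16-mer DNA library in Tris/NaCl/DTT/glycerol buffer at room temperature for 30 min. After washing, the pools were crosslinked with 0.1% formaldehyde, proximity-ligated with BsaI/T4 ligase for 1 h at 37 °C, PCR-amplified and sequenced on an Illumina NextSeq500.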

[2] = target: ETV5 (Homo sapiens, UniProt P41161 1-510); conditions: protein: recombinant; tags: N-terminal GST; dsDNA, one strand shown
Sequence of ETV5 (P41161 whole entry): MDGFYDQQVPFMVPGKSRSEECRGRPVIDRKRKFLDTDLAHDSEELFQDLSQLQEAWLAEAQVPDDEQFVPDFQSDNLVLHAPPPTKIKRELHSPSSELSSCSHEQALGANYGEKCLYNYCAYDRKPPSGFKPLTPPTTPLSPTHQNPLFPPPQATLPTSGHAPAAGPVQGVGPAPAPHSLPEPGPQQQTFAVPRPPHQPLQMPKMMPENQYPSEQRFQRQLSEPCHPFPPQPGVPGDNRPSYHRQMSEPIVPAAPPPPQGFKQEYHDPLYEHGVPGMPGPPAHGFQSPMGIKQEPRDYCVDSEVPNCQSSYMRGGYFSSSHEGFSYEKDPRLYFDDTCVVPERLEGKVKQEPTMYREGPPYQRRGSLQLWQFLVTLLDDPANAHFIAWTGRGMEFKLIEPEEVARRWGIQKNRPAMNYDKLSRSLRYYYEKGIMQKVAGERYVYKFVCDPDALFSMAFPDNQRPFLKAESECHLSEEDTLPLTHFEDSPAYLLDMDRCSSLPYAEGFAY
In short: as §1

[3] = target: HSF1 (Homo sapiens, UniProt Q00613 1-529); conditions: protein: recombinant; tags: N-terminal GST; chain copies: 3; dsDNA, one strand shown
Sequence of HSF1 (Q00613 whole entry): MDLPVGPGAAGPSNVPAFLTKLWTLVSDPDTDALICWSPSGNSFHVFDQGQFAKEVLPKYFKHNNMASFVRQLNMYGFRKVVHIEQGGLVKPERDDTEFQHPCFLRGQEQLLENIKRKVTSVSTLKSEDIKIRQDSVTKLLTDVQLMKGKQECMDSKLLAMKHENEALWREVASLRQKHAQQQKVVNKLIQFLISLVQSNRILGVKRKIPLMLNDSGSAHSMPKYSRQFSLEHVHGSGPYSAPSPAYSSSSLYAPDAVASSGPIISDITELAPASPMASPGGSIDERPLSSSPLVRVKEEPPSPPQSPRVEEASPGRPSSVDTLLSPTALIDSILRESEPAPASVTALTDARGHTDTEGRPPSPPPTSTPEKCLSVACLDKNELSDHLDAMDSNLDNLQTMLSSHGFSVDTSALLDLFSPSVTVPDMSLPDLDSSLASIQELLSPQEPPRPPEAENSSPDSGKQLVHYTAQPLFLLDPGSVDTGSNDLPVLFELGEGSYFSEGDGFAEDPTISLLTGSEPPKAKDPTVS
In short: as §1

[4] = target: T2, SPIC (Homo sapiens, UniProt Q8N5J4 1-248); conditions: protein: recombinant; tags: N-terminal GST; dsDNA, one strand shown
T2 sequence: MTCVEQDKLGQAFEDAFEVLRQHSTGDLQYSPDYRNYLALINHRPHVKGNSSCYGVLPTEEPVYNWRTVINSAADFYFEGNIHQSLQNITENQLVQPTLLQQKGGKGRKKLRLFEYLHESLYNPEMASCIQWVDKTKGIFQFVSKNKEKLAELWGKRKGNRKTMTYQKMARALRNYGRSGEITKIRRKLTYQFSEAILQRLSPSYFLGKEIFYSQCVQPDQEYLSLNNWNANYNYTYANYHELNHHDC
In short: as §1

[5] = target: ELF4 (Homo sapiens, UniProt Q99607 1-663); conditions: protein: recombinant; tags: N-terminal GST; dsDNA, one strand shown
Sequence of ELF4 (Q99607 whole entry): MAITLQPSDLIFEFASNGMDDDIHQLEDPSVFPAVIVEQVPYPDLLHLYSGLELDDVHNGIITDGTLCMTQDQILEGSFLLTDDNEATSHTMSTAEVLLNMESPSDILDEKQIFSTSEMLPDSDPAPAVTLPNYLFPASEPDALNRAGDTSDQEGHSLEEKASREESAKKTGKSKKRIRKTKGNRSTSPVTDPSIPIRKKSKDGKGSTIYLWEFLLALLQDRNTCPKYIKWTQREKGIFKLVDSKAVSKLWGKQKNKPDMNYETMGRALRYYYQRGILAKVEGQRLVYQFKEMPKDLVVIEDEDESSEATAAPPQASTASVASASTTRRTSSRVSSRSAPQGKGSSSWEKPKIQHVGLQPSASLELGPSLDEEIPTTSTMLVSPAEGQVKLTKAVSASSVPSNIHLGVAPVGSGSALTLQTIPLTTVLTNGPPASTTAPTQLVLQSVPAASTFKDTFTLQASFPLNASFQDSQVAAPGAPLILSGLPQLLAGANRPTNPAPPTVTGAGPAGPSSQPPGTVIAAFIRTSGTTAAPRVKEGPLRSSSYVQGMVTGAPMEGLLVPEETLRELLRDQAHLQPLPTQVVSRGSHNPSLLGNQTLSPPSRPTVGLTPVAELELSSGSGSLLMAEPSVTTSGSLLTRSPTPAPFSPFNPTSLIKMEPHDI
In short: as §1

[6] = target: T3, ELK4 (Homo sapiens, UniProt P28324-2 1-405); conditions: protein: recombinant; tags: N-terminal GST; dsDNA, one strand shown
T3 sequence: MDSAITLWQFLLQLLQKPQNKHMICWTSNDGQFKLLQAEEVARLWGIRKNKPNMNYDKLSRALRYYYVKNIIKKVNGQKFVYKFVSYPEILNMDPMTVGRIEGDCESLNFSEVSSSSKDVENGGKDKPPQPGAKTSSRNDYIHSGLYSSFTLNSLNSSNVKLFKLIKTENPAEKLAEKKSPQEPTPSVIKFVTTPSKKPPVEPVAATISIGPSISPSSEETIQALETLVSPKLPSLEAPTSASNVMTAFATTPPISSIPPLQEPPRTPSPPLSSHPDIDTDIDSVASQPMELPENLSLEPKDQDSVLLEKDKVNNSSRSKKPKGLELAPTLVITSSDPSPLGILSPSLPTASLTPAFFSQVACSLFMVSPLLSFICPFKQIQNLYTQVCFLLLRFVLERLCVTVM
In short: as §1

[7] = target: T4, ETV2 (Homo sapiens, UniProt O00321 1-342); conditions: protein: recombinant; tags: N-terminal GST; dsDNA, one strand shown
T4 sequence: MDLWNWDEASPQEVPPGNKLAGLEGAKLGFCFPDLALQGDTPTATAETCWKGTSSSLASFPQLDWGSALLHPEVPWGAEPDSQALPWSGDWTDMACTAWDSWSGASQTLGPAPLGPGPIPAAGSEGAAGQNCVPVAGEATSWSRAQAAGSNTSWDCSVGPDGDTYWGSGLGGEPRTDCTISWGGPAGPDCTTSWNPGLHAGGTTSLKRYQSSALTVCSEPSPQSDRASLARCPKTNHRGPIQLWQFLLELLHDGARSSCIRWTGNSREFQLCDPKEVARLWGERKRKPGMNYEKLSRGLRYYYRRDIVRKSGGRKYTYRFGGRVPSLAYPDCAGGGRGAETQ
In short: as §1

[8] = target: T5, ELF3 (Homo sapiens, UniProt P78545 1-371); conditions: protein: recombinant; tags: N-terminal GST; dsDNA, one strand shown
T5 sequence: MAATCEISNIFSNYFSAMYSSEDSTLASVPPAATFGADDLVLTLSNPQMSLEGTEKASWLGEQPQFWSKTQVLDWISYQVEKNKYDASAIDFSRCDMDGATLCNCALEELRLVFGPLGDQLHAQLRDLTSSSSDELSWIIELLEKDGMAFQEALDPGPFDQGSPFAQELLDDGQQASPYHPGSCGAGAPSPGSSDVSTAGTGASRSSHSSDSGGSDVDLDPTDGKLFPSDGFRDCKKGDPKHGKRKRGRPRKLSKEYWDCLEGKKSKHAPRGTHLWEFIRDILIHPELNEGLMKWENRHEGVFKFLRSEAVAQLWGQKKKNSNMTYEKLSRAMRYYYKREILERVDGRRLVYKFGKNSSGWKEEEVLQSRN
In short: as §1

[9] = target: CRX (Homo sapiens, UniProt O43186 1-299); conditions: protein: recombinant; tags: N-terminal GST; dsDNA, one strand shown
Sequence of CRX (O43186 whole entry): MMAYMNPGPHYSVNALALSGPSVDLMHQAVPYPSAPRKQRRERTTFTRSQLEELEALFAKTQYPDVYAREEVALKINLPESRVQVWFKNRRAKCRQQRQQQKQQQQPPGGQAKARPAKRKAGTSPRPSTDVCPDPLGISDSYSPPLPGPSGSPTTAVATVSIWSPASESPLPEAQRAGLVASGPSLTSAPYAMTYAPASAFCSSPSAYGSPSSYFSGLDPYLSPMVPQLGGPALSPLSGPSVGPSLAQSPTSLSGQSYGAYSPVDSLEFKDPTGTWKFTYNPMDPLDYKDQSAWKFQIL
In short: as §1

[10] = target: ETV1 (Homo sapiens, UniProt P50549 1-477); conditions: protein: recombinant; tags: N-terminal GST; dsDNA, one strand shown
Sequence of ETV1 (P50549 whole entry): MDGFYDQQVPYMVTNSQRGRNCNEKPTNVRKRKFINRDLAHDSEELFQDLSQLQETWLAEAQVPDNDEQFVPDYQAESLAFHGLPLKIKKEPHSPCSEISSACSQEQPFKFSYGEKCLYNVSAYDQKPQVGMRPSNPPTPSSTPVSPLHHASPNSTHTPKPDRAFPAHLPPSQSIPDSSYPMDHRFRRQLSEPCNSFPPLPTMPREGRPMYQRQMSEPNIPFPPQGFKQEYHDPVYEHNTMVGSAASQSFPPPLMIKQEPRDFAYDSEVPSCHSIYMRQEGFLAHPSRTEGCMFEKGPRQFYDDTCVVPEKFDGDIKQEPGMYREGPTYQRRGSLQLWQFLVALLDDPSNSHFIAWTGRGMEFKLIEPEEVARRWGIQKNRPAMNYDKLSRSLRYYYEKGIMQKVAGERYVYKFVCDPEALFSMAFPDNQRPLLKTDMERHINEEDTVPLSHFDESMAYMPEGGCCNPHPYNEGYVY
In short: as §1

[11] = target: T6, ERF (Homo sapiens, UniProt P50548 1-548); conditions: protein: recombinant; tags: N-terminal GST; dsDNA, one strand shown
T6 sequence: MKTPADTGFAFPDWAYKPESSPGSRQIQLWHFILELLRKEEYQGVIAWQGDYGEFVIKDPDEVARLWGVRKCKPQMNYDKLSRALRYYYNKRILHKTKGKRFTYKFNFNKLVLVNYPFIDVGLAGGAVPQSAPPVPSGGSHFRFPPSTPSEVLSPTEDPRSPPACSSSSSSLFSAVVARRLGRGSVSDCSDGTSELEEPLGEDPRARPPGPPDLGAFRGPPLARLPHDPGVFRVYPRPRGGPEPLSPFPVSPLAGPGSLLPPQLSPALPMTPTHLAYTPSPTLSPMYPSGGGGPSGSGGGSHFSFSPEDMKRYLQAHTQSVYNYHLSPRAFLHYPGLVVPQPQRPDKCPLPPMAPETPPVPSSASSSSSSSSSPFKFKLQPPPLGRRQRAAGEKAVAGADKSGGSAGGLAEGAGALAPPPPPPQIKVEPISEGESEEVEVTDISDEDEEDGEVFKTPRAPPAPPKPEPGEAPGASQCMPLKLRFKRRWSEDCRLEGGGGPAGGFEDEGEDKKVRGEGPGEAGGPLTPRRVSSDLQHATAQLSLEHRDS
In short: as §1

[12] = target: T7, ETV3L (Homo sapiens, UniProt Q6ZN32 1-361); conditions: protein: recombinant; tags: N-terminal GST; dsDNA, one strand shown
T7 sequence: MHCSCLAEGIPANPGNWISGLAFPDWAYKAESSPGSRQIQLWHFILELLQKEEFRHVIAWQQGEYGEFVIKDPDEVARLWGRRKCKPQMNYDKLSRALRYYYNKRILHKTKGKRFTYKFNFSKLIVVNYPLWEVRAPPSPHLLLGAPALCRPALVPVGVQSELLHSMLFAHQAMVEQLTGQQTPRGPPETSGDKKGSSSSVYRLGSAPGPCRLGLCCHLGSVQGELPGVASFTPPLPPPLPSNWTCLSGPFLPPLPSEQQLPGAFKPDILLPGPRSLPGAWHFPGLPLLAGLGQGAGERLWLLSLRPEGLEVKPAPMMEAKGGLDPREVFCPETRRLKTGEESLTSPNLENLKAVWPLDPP
In short: as §1

[13] = target: T8, ETS2 (Homo sapiens, UniProt P15036 1-469); conditions: protein: recombinant; tags: N-terminal GST; dsDNA, one strand shown
T8 sequence: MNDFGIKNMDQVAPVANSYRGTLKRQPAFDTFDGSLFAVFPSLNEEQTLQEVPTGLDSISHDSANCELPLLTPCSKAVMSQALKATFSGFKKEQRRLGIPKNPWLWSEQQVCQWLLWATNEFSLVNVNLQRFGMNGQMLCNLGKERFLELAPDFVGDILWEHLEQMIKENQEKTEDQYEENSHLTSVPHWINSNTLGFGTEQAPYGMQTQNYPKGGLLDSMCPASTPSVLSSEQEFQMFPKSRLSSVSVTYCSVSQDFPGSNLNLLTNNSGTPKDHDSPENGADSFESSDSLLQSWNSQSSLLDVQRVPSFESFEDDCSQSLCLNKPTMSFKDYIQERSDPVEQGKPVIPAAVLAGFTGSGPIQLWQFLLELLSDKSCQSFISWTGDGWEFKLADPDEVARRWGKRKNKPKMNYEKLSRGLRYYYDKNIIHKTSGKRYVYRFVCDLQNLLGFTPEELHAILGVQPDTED
In short: as §1

[14] = target: T9, SPDEF (Homo sapiens, UniProt O95238 1-335); conditions: protein: recombinant; tags: N-terminal GST; dsDNA, one strand shown
T9 sequence: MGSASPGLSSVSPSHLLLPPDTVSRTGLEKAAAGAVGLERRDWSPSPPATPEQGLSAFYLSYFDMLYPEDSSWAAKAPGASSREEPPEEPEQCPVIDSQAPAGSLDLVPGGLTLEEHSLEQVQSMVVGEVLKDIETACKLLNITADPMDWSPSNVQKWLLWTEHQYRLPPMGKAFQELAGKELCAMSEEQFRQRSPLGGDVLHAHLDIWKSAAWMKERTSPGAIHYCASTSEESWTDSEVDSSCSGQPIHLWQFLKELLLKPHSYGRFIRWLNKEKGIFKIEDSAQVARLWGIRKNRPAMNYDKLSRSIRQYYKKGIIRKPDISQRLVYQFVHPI
In short: as §1

[15] = target: T10, ETV7 (Homo sapiens, UniProt Q9Y603 1-341); conditions: protein: recombinant; tags: N-terminal GST; dsDNA, one strand shown
T10 sequence: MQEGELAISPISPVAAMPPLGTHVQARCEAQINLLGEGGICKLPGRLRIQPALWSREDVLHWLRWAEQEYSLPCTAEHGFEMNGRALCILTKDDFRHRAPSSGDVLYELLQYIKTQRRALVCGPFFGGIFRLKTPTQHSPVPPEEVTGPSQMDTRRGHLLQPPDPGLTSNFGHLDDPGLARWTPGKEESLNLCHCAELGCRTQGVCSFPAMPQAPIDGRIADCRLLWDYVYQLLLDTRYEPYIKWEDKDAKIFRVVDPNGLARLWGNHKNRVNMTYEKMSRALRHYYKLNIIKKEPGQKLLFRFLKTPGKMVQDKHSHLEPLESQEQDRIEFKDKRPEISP
In short: as §1

[16] = target: T11, ELF5 (Homo sapiens, UniProt Q9UKW6-2 1-255); conditions: protein: recombinant; tags: N-terminal GST; dsDNA, one strand shown
T11 sequence: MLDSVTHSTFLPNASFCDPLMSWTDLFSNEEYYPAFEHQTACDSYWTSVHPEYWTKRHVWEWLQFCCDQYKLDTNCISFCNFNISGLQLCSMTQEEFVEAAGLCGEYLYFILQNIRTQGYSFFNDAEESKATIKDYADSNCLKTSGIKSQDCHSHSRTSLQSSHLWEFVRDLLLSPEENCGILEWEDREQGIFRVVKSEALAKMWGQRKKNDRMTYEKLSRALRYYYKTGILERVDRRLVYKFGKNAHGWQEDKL
In short: as §1

[17] = target: T12, ETV3 (Homo sapiens, UniProt P41162-2 1-143); conditions: protein: recombinant; tags: N-terminal GST; dsDNA, one strand shown
T12 sequence: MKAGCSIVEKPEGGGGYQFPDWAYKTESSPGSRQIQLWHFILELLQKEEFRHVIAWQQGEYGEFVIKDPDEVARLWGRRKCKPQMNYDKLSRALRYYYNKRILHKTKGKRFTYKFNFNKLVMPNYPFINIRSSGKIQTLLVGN
In short: as §1

[18] = target: ETV6 (Homo sapiens, UniProt P41212 1-452); conditions: protein: recombinant; tags: N-terminal GST; dsDNA, one strand shown
Sequence of ETV6 (P41212 whole entry): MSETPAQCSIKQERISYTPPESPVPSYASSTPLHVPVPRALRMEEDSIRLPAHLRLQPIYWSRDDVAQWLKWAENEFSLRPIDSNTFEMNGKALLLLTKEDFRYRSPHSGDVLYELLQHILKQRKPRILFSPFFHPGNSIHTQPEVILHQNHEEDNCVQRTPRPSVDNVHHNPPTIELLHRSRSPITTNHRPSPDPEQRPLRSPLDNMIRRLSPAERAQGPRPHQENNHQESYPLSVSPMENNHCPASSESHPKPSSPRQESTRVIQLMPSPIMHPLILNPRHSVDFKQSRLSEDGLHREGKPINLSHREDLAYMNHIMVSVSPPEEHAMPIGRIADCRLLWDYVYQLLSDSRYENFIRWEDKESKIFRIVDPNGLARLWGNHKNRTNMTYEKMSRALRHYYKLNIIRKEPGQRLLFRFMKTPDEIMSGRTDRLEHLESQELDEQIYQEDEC
In short: as §1

Sequence: TCTACG
- binding signal [1]: 1.52 fold enrichment (6-mer frequency, TF over GST control)
- binding signal [2]: 1.3 fold enrichment (6-mer frequency, TF over GST control)
- binding signal [3]: 1.49 fold enrichment (6-mer frequency, TF over GST control)
- binding signal [4]: 1.3 fold enrichment (6-mer frequency, TF over GST control)
- binding signal [5]: 1.37 fold enrichment (6-mer frequency, TF over GST control)
- binding signal [6]: 1.36 fold enrichment (6-mer frequency, TF over GST control)
- binding signal [7]: 1.38 fold enrichment (6-mer frequency, TF over GST control)
- binding signal [8]: 1.5 fold enrichment (6-mer frequency, TF over GST control)
- binding signal [9]: 1.44 fold enrichment (6-mer frequency, TF over GST control)
- binding signal [10]: 1.44 fold enrichment (6-mer frequency, TF over GST control)
- binding signal [11]: 1.46 fold enrichment (6-mer frequency, TF over GST control)
- binding signal [12]: 1.4 fold enrichment (6-mer frequency, TF over GST control)
- binding signal [13]: 1.41 fold enrichment (6-mer frequency, TF over GST control)
- binding signal [14]: 1.33 fold enrichment (6-mer frequency, TF over GST control)
- binding signal [15]: 1.36 fold enrichment (6-mer frequency, TF over GST control)
- binding signal [16]: 1.35 fold enrichment (6-mer frequency, TF over GST control)
- binding signal [17]: 1.32 fold enrichment (6-mer frequency, TF over GST control)
- binding signal [18]: 1.2 fold enrichment (6-mer frequency, TF over GST control)

From article PMC7862700, “An all-to-all approach to the identification of sequence-specific readers for epigenetic DNA modifications on cytosine”
